Experimental data: PMC7862700, “An all-to-all approach to the identification of sequence-specific readers for epigenetic DNA modifications on cytosine”

Key:
Test in all cases: DAPPL (digital affinity profiling via proximity ligation, sequencing); 10 mM Tris-HCl pH 7.5, 50 mM NaCl, 1 mM DTT, 4% glycerol, room temperature, 30 min; GST-TFs on glutathione beads, 16-mer random dsDNA library, 0.1% formaldehyde crosslink after washing; high values mean tight binding
FEV = target: T1, FEV (Homo sapiens, UniProt Q99581 1-238); conditions: protein: recombinant; tags: N-terminal GST; dsDNA, one strand shown
T1 sequence: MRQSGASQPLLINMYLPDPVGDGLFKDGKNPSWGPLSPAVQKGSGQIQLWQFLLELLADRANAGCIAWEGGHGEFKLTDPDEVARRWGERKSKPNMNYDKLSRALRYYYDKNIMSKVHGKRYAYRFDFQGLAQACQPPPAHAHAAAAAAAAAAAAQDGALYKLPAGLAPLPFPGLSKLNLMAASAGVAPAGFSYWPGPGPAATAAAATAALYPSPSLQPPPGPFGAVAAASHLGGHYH
Summary of the method: (§1)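 Yeast served to express human transcription factors as GST fusions, which were then captured on glutathione beads and labelled with DNA barcodes. Pooled with a tag-only sample, they were incubated with 200 nmole of a 16-mer random double-stranded DNA library for 30 min at room temperature in Tris/NaCl/DTT/glycerol buffer, washed, crosslinked with 0.1% formaldehyde, ligated by proximity, amplified by PCR and sequenced. Dividing each hexamer's read frequency for a factor by its frequency for the tag-only sample gives the binding signal.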

ETV5 = ETV5 (Homo sapiens, UniProt P41161 1-510); conditions: protein: recombinant; tags: N-terminal GST; dsDNA, one strand shown
Sequence of ETV5 (P41161 whole entry): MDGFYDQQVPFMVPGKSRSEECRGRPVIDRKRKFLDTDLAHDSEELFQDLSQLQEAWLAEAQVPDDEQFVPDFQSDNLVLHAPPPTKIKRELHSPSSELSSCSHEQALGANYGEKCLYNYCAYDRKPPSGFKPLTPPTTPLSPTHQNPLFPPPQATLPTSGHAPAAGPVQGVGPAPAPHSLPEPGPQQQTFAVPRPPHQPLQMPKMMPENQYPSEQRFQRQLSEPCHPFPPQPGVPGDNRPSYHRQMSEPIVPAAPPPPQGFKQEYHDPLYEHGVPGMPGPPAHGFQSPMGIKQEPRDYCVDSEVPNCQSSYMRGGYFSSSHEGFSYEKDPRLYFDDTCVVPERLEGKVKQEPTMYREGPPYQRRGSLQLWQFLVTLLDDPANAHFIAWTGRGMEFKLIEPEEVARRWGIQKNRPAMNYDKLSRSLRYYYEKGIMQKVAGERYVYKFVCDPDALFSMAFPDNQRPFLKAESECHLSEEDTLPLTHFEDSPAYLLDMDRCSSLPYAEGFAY
Summary of the method: as §1

HSF1 = HSF1 (Homo sapiens, UniProt Q00613 1-529); conditions: protein: recombinant; tags: N-terminal GST; chain copies: 3; dsDNA, one strand shown
Sequence of HSF1 (Q00613 whole entry): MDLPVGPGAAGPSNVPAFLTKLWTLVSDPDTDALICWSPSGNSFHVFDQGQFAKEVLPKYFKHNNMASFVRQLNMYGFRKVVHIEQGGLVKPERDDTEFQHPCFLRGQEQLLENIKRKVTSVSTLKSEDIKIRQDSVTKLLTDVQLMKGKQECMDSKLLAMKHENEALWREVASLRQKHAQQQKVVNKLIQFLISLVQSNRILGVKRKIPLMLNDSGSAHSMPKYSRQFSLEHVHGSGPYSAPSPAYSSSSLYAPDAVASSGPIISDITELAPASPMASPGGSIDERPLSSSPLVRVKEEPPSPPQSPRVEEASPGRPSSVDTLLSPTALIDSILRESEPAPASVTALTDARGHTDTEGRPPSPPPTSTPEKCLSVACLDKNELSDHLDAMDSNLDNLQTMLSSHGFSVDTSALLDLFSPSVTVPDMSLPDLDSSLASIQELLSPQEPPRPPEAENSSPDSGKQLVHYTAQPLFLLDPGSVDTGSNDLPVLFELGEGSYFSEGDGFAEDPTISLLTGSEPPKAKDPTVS
Summary of the method: as §1

SPIC = target: T2, SPIC (Homo sapiens, UniProt Q8N5J4 1-248); conditions: protein: recombinant; tags: N-terminal GST; dsDNA, one strand shown
T2 sequence: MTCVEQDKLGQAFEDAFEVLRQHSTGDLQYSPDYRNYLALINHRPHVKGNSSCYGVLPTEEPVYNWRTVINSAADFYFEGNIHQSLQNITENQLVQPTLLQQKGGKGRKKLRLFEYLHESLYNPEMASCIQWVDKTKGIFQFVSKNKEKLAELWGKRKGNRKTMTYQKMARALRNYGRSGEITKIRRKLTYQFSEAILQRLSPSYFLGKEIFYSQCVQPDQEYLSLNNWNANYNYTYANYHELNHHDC
Summary of the method: as §1

ELF4 = ELF4 (Homo sapiens, UniProt Q99607 1-663); conditions: protein: recombinant; tags: N-terminal GST; dsDNA, one strand shown
Sequence of ELF4 (Q99607 whole entry): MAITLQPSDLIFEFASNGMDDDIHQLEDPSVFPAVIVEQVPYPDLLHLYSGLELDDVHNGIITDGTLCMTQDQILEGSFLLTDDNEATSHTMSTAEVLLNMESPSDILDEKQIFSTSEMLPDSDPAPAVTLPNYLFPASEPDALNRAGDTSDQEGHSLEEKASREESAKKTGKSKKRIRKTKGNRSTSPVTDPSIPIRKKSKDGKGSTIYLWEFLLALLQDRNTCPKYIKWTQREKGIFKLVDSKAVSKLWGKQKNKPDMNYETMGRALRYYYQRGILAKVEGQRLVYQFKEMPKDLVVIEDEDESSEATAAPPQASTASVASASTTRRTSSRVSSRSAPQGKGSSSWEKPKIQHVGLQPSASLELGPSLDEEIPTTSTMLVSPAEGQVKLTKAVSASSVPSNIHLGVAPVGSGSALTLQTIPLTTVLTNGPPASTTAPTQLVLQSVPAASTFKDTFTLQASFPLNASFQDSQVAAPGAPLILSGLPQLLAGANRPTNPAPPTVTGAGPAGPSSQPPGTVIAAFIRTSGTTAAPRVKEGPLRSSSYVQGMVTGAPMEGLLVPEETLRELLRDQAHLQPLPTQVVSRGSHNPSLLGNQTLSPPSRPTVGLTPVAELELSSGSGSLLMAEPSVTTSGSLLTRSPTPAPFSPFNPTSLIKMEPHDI
Summary of the method: as §1

ELK4 = target: T3, ELK4 (Homo sapiens, UniProt P28324-2 1-405); conditions: protein: recombinant; tags: N-terminal GST; dsDNA, one strand shown
T3 sequence: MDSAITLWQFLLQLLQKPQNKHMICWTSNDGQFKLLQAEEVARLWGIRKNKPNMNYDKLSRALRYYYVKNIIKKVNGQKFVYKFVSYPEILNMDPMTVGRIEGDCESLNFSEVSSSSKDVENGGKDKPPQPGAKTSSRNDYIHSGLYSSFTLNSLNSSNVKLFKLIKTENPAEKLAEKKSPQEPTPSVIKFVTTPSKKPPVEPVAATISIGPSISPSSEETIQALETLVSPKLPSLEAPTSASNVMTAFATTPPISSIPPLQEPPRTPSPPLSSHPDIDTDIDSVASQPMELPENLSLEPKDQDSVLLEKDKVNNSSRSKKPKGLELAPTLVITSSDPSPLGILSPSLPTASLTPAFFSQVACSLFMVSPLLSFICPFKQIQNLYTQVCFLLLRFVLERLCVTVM
Summary of the method: as §1

ETV2 = target: T4, ETV2 (Homo sapiens, UniProt O00321 1-342); conditions: protein: recombinant; tags: N-terminal GST; dsDNA, one strand shown
T4 sequence: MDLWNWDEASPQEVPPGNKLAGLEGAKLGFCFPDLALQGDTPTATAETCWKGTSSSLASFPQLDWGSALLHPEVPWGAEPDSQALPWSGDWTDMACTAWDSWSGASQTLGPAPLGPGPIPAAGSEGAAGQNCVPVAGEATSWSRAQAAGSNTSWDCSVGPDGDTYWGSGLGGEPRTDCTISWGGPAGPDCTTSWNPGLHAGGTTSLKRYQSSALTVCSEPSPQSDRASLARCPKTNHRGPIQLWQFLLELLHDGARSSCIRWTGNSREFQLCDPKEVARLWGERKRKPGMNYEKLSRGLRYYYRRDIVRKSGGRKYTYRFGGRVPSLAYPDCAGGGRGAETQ
Summary of the method: as §1

ELF3 = target: T5, ELF3 (Homo sapiens, UniProt P78545 1-371); conditions: protein: recombinant; tags: N-terminal GST; dsDNA, one strand shown
T5 sequence: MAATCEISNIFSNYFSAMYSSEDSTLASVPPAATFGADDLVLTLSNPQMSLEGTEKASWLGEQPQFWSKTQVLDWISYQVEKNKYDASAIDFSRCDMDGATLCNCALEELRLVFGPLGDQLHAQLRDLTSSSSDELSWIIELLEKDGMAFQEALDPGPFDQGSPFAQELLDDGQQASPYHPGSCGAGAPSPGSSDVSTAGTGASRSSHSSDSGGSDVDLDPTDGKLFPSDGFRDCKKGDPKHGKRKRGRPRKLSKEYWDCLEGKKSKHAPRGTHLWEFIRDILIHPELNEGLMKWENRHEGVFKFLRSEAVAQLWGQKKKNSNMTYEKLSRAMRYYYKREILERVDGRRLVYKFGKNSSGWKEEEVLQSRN
Summary of the method: as §1

CRX = CRX (Homo sapiens, UniProt O43186 1-299); conditions: protein: recombinant; tags: N-terminal GST; dsDNA, one strand shown
Sequence of CRX (O43186 whole entry): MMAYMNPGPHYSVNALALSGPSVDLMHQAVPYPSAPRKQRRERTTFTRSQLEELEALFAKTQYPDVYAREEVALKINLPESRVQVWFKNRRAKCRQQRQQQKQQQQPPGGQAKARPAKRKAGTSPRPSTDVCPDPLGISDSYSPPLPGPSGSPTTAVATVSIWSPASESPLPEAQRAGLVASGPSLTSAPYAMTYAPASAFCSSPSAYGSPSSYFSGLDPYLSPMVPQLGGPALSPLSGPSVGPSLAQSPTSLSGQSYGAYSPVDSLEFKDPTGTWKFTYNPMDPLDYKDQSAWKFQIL
Summary of the method: as §1

ETV1 = ETV1 (Homo sapiens, UniProt P50549 1-477); conditions: protein: recombinant; tags: N-terminal GST; dsDNA, one strand shown
Sequence of ETV1 (P50549 whole entry): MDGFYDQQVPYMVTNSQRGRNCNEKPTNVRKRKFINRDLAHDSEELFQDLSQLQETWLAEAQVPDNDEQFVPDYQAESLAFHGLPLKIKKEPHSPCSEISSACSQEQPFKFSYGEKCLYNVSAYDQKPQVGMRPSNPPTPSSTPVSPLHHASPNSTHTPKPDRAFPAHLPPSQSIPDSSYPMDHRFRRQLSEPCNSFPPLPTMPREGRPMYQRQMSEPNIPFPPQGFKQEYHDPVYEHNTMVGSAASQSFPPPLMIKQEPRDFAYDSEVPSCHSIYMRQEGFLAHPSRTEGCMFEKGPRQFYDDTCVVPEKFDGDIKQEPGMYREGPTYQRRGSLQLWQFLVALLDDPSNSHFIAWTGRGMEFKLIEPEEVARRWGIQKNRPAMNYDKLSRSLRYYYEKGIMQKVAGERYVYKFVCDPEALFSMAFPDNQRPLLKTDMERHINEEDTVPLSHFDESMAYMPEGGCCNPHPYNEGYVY
Summary of the method: as §1

ERF = target: T6, ERF (Homo sapiens, UniProt P50548 1-548); conditions: protein: recombinant; tags: N-terminal GST; dsDNA, one strand shown
T6 sequence: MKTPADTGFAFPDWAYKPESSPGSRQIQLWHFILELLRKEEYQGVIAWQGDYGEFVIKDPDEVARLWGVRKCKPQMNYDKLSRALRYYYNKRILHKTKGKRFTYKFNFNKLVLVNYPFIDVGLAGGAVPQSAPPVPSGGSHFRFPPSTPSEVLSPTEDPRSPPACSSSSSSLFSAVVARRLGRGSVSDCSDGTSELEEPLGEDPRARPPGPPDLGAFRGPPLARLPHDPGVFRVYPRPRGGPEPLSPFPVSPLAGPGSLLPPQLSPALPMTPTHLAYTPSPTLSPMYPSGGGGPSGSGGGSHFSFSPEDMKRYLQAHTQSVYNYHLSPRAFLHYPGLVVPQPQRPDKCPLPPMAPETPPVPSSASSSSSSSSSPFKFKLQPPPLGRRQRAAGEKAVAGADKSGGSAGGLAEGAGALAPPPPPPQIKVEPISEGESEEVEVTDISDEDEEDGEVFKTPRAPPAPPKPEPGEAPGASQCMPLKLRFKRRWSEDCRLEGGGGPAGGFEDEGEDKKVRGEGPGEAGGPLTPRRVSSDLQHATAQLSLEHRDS
Summary of the method: as §1

ETV3L = target: T7, ETV3L (Homo sapiens, UniProt Q6ZN32 1-361); conditions: protein: recombinant; tags: N-terminal GST; dsDNA, one strand shown
T7 sequence: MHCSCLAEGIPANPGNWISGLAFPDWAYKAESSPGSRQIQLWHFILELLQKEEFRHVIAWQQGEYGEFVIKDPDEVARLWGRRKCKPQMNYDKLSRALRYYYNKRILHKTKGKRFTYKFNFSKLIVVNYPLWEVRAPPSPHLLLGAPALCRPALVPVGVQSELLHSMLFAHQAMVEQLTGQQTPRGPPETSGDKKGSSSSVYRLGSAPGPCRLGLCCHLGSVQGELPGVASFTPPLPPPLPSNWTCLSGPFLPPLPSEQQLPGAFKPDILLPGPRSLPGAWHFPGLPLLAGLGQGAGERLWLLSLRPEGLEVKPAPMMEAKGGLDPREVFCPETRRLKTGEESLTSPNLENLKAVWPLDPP
Summary of the method: as §1

ETS2 = target: T8, ETS2 (Homo sapiens, UniProt P15036 1-469); conditions: protein: recombinant; tags: N-terminal GST; dsDNA, one strand shown
T8 sequence: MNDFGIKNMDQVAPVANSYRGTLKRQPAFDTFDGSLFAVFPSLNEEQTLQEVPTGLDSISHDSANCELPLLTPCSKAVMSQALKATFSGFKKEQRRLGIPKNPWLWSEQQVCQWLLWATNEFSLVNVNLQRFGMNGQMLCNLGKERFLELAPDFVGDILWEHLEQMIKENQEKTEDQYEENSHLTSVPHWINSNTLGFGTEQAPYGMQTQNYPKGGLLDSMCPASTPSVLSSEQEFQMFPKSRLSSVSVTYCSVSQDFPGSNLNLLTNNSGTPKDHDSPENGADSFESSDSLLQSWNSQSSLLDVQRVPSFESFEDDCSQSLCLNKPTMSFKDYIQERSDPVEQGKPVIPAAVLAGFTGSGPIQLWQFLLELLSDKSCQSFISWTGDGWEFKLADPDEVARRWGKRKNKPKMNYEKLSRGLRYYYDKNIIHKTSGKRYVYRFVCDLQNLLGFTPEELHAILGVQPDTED
Summary of the method: as §1

SPDEF = target: T9, SPDEF (Homo sapiens, UniProt O95238 1-335); conditions: protein: recombinant; tags: N-terminal GST; dsDNA, one strand shown
T9 sequence: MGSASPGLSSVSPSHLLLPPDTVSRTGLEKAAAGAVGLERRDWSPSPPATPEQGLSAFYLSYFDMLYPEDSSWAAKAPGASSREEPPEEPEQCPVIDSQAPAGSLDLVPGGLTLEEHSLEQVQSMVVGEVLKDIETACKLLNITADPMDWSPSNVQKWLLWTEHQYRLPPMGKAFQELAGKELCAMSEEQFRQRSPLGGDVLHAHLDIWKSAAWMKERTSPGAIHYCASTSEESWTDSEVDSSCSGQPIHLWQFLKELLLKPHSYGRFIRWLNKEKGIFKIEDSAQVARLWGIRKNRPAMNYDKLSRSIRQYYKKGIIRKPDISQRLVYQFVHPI
Summary of the method: as §1

ETV7 = target: T10, ETV7 (Homo sapiens, UniProt Q9Y603 1-341); conditions: protein: recombinant; tags: N-terminal GST; dsDNA, one strand shown
T10 sequence: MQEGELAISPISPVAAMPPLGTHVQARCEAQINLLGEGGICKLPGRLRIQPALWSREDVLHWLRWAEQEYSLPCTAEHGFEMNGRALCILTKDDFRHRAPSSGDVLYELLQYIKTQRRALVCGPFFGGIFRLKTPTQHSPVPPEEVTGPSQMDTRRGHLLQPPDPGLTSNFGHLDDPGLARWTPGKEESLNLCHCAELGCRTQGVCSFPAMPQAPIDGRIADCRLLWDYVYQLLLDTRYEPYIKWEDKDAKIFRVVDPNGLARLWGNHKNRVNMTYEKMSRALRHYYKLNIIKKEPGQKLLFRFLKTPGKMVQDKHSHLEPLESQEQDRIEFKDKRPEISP
Summary of the method: as §1

ELF5 = target: T11, ELF5 (Homo sapiens, UniProt Q9UKW6-2 1-255); conditions: protein: recombinant; tags: N-terminal GST; dsDNA, one strand shown
T11 sequence: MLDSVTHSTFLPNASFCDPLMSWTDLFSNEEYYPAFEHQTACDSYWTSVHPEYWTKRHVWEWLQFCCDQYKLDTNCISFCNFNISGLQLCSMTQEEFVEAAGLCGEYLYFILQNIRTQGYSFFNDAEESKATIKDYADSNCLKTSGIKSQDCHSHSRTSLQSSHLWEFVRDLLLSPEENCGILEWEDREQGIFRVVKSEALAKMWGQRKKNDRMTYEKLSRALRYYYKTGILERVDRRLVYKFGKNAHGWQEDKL
Summary of the method: as §1

ETV3 = target: T12, ETV3 (Homo sapiens, UniProt P41162-2 1-143); conditions: protein: recombinant; tags: N-terminal GST; dsDNA, one strand shown
T12 sequence: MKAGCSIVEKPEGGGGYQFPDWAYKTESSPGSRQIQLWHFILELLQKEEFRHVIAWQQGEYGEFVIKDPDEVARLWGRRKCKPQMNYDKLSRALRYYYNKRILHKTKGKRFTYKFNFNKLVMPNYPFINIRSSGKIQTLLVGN
Summary of the method: as §1

ETV6 = ETV6 (Homo sapiens, UniProt P41212 1-452); conditions: protein: recombinant; tags: N-terminal GST; dsDNA, one strand shown
Sequence of ETV6 (P41212 whole entry): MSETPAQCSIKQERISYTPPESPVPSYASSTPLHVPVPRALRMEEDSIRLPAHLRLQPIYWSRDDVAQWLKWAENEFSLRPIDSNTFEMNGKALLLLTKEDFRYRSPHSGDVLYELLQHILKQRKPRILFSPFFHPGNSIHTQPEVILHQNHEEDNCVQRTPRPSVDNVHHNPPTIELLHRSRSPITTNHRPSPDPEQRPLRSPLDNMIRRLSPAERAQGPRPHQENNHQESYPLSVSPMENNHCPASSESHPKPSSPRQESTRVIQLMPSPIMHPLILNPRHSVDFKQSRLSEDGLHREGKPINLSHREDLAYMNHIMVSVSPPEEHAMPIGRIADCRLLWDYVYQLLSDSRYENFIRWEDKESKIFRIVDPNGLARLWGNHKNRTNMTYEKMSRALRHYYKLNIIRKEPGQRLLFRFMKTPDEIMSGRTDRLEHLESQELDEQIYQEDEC
Summary of the method: as §1

AAGCAG
binding signal (FEV): 1.09 fold enrichment (6-mer frequency, TF over GST control)
binding signal (ETV5): 1.18 fold enrichment (6-mer frequency, TF over GST control)
binding signal (HSF1): 1.05 fold enrichment (6-mer frequency, TF over GST control)
binding signal (SPIC): 1.09 fold enrichment (6-mer frequency, TF over GST control)
binding signal (ELF4): 1.12 fold enrichment (6-mer frequency, TF over GST control)
binding signal (ELK4): 1.06 fold enrichment (6-mer frequency, TF over GST control)
binding signal (ETV2): 1.13 fold enrichment (6-mer frequency, TF over GST control)
binding signal (ELF3): 1.04 fold enrichment (6-mer frequency, TF over GST control)
binding signal (CRX): 1.11 fold enrichment (6-mer frequency, TF over GST control)
binding signal (ETV1): 1.19 fold enrichment (6-mer frequency, TF over GST control)
binding signal (ERF): 1 fold enrichment (6-mer frequency, TF over GST control)
binding signal (ETV3L): 1.04 fold enrichment (6-mer frequency, TF over GST control)
binding signal (ETS2): 1.14 fold enrichment (6-mer frequency, TF over GST control)
binding signal (SPDEF): 1.13 fold enrichment (6-mer frequency, TF over GST control)
binding signal (ETV7): 1.14 fold enrichment (6-mer frequency, TF over GST control)
binding signal (ELF5): 1.19 fold enrichment (6-mer frequency, TF over GST control)
binding signal (ETV3): 1.1 fold enrichment (6-mer frequency, TF over GST control)
binding signal (ETV6): 1.11 fold enrichment (6-mer frequency, TF over GST control)
